Laboratory results as given in PMC4336329 (PLoS ONE, 2015).
Out of some 310,000 compounds screened, about 14,000 (4.5%) showed an effect of 50% or more. Effects have a minus sign here. This excerpt belongs to a sample that is enriched for strong results.

The compounds below were run against human ether-à-go-go-related gene (hERG) potassium channel (human, UniProt Q12809) (assay: primary screen, population patch clamp on CHO cells stably expressing hERG; higher = less effect of the substance).
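Further: peak tail current of the secondary pulse compared with the same well before compound.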

human ether-à-go-go-related gene (hERG) potassium channel, sequence (Q12809 whole entry, looked up): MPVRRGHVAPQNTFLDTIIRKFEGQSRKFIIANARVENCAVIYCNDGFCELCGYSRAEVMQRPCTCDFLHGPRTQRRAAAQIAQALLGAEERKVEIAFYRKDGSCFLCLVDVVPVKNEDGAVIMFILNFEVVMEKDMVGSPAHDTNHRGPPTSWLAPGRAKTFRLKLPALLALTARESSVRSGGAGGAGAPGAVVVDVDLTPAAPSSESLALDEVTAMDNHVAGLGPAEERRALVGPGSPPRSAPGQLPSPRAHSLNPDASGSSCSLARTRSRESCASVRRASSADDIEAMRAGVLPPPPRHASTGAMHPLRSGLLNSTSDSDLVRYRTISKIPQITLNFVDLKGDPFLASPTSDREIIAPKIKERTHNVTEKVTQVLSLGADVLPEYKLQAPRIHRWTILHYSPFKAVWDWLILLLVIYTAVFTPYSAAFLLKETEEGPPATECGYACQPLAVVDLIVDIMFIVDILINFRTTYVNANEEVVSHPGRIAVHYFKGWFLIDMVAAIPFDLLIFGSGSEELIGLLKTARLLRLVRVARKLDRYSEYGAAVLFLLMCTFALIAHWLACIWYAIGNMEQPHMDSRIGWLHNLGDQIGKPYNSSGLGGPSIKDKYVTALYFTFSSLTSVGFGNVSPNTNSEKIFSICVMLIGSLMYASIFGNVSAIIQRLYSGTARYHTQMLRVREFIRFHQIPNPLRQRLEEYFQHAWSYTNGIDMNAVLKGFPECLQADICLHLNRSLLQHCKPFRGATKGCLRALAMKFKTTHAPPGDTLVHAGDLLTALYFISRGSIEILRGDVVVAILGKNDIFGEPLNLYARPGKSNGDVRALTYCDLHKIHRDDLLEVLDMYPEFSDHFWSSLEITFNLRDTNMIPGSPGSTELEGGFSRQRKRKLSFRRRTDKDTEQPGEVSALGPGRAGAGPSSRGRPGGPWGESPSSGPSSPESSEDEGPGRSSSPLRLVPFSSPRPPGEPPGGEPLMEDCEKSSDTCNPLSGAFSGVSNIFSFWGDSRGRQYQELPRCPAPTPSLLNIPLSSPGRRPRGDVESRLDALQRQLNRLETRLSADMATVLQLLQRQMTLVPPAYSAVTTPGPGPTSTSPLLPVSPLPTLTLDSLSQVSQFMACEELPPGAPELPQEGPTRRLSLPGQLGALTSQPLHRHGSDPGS

Compound | hERG current change (%, negative = inhibition) at 10uM
O=C(NCCc1csc(-c2cccnc2)n1)c1cccs1 | -5.91%
O=C(Cc1ccccc1)N/N=C/C=C/c1ccccc1[N+](=O)[O-] | 1.71%
COc1ccc(N2CCN(CC(=O)Nc3cc(C)on3)CC2)cc1.O=C(O)C(=O)O | 0.616%
CCN1CCCC1Cn1cnc2c([nH]c3cc(OC)ccc32)c1=O (centres unmarked) | -63.8%
N=c1c(C(=O)NCC2CCCO2)cc2c(=O)n3ccccc3nc2n1Cc1cccnc1 (centres unmarked) | -72.9%
CC(CCN1CCC(n2nccc2NC(=O)c2ccccc2Cl)CC1)c1ccccc1 (centres unmarked) | -82.7%
Cc1nc2cc(C(F)(F)F)ccc2n1C1CCN(Cc2nnnn2Cc2ccc3c(c2)OCO3)CC1 | -54.1%
CC1=CC(C)(C)Nc2ccc(Cc3ccc4c(c3)C(C)=CC(C)(C)N4)cc21 | 13.9%
CC(C)CC(=O)Nc1ccnn1C1CCN(C(=O)c2ccc(Cl)cc2F)CC1 | -30.4%
O=C(CCN1C(=O)S/C(=C\c2ccccc2)C1=O)NCCCn1ccnc1 | -38.4%
COc1ccc(/C=C/C(=O)NCCCN2CCCCCC2)cc1 | -58.3%
Cc1ccc(CNc2ccc3c(c2)ncn3C(C)(C)C)cc1 | -72.5%
CCCOc1ccc(C(C)=O)cc1CN1CCOCC1.Cl | 2.99%
CN1C=CC=C/C1=C1\SC(=S)N(C2CCCCC2)C1=O | -52.3%
CCc1ccc(OCC(=O)N2CCN(c3ccccc3F)CC2)cc1 | 20.2%
CCOC(=O)CSc1n[nH]c(NS(=O)(=O)c2ccccc2C(F)(F)F)n1 | -1.78%
CCN(c1cccc(C)c1)C(C(=O)Nc1ccc(OC)cc1)c1cc2c(cc1[N+](=O)[O-])OCO2 (centres unmarked) | 21.1%
CCn1cc(C(=O)NCCCN2CCCC(C)C2)c(=O)c2cc(S(=O)(=O)N3CCOCC3)ccc21 (centres unmarked) | 14.6%
CC(=O)c1ccc(OCC(O)CN2CCc3ccccc3C2)cc1.Cl (centres unmarked) | -41.9%
CCCCNC(=O)CNC(=O)c1nn(-c2ccc(OC)c(Cl)c2)c(=O)c2ccccc12 | 9.5%
COc1cc(C(=O)OCCCOC(=O)c2cc(OC)c(OC)c(OC)c2)cc(OC)c1OC | 0.241%
CCCC(c1nnnn1Cc1ccc(F)cc1)N1CCN(C2CCCCC2)CC1.Cl (centres unmarked) | -62.4%
CCCCc1cc(=O)oc2cc(C)cc(O)c12 | -17.2%
O=C(NCc1ccncc1)c1cc(S(=O)(=O)N2CCOCC2)c(Cl)cc1Cl | -13.3%

Compound | hERG current change (%, negative = inhibition) at 10uM
COc1ccc(NC(=O)N(CCN2CCCC2)Cc2cc3cc(OC)c(OC)cc3[nH]c2=O)cc1 | -4.32%
CCOc1cc(N2CCOCC2)c(OCC)cc1NC(=O)c1oc2ccccc2c1C | 18.6%
COc1ccc(/C=N/n2cnnc2SCc2ccccc2)cc1 | -2.99%
Cn1c(SCC(=O)N2CCCC2)nnc1-c1cccs1 | 4.73%
CCc1ccc2nc(N(CCN(C)C)C(=O)c3ccc4ccccc4c3)sc2c1.Cl | 0.369%
Cc1ccc(-n2nnnc2SCC(=O)NC2CCCc3ccccc32)c(C)c1 (centres unmarked) | -7.69%
O=C(Cn1nc(Cc2ccncc2)c2ccccc2c1=O)N1CCc2ccccc2C1 | -44.4%
CCOC(=O)C1C(=O)NC(SCC(=O)Nc2nccs2)=C(C#N)C1c1ccccc1OCC (centres unmarked) | 13.7%
COc1ccc2nc(SC(C)C(=O)NC3(C#N)CCCCC3)[nH]c2c1 (centres unmarked) | -20.1%
CCOc1ccc(C(=O)NCC(=O)N2CCCCCCC2)cc1OCC | 1.47%
O=C1CC(c2ccccc2)CC(=NCCO)/C1=C(\O)CCCN1C(=O)c2ccccc2C1=O (centres unmarked) | -71.9%
CNC(=O)COC(=O)c1cc(-c2ccccc2)nn1-c1ccccc1 | -5.35%
Cc1ccc(NC(=O)Cn2ccsc2=N)c([N+](=O)[O-])c1.Cl | 35.1%
CCN1CCN(c2ccc(S(=O)(=O)N3CCOCC3)cc2NC(=O)C(C)Oc2ccc(Cl)cc2)CC1 (centres unmarked) | -70.9%
CCc1ccc2oc(-c3ccc(OC)cc3)cc(=[NH+]c3cccc(C(=O)O)c3)c2c1.F[B-](F)(F)F | 5%
FC(F)(F)c1ccccc1N1CC1c1ccncc1 (centres unmarked) | 13.3%
CCN(CC)S(=O)(=O)c1ccc(OC)nc1 | 10.4%
O=C(c1ccccc1)c1ccc(OCC(O)CN2CCCCC2)cc1 (centres unmarked) | -39.9%
CC1CCc2sc(C(=O)N3CCC(C(N)=O)CC3)cc2C1 (centres unmarked) | 5.36%
Cc1ccc(OCc2ccccc2Br)c([N+](=O)[O-])n1 | 16.7%
COCCNC(=O)C(c1cccc(OC)c1)N(C(=O)Cn1nnc2ccccc21)c1cccnc1 (centres unmarked) | 7.66%
C#CCN1C(=O)C(O)(CC(=O)/C=C/C=C/c2ccccc2)c2ccccc21 (centres unmarked) | 21.6%
O=C(Nc1ccccc1N1CCCCC1)c1cccc([N+](=O)[O-])c1 | 9.03%
